The supplement of paper PMC3656093
± gives the standard deviation of the averaged measurements. The full ranking holds about 1,900 compounds; the median of “CD40L-induced NF-kB luciferase activity, plate-corrected, relative to DMSO (0) and IKK inhibitor VII (-100) controls” is about 0.032, and the lowest 2% start at about -26. Shown is part of a subset that was picked to be rich in the lowest values.

system: BL2-NFkB-Luc; assay: CD40L-induced NF-kB luciferase activity, plate-corrected, relative to DMSO (0) and IKK inhibitor VII (-100) controls (% normalized activity); higher = more NF-kB reporter activity (less inhibition); details: 9.4 µM; stimulus: tCD40L 64 ng/ml; 4.5 h
Protocol: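 BL2 B cells with a stable NF-kB response-element luciferase reporter (BL2-NFkB-Luc), 384-well. Cells were pre-incubated with compound at 9.4 uM for 1 h at 37 C, then stimulated with 64 ng/ml trimerized CD40L for 4.5 h; luciferase was read with Steady-Glo. Signal was normalised per plate in Genedata (median DMSO neutral control = 0, median IKK inhibitor VII at 50 uM = -100) with Assay Median plate-pattern correction; duplicate plates.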

Row | Compound | CD40L-induced NF-kB luciferase activity
1 | O=C(OCCN1CCOCC1)c1cccs1 | -4.77 ± 5.6
2 | CCNC(=O)c1c(N)sc2c1CCCCC2 | 2.16 ± 2.4
3 | COc1cccc(NC(=O)C2CC(=O)OC23CCOC(C)(C)C3)c1 (centres undefined) | 4.32 ± 4.7
4 | COc1ccc(/C=C\C(=O)c2c(O)ccc3c(C)cc(=O)oc23)cc1OC | -14 ± 3.3
5 | O=C1c2ccccc2C2(c3ccccc3)NCCN12 (centres undefined) | 1.37 ± 7
6 | CCN(CC)CCCNC(=O)C1c2ccccc2Oc2ccccc21 | -3.46 ± 0.27
7 | COCC(C)NC(=O)c1ccc(CN2CCc3ccccc3C2)cc1 (centres undefined) | 7.18 ± 5
8 | COc1cc2c(cc1OC)C(c1cc3ccccc3oc1=O)=NC(C)(C)C2 | -0.782 ± 0.12
9 | COc1ccccc1N1C(=O)C2CC(C)=C(C)CC2C1=O (centres undefined) | -4.81 ± 2.4
10 | Cc1ccc(C(CC(=O)NCc2ccco2)c2ccc(OC(C)C)cc2)cc1 (centres undefined) | -5.4 ± 2.5
11 | CC(C)c1ccc(OCc2ccc(C(=O)O)o2)cc1 | -32.6 ± 4.2
12 | Cc1ccc(S(=O)(=O)NC(C(=O)Oc2cc3oc(=O)cc(C)c3cc2Cl)C(C)C)cc1 (centres undefined) | -3.08 ± 0.98
13 | CCC(C)NCCOCCOc1ccc(Cl)c2ccccc12 (centres undefined) | -3.83 ± 0.8
14 | O=C(O)[C@@H](O)c1ccccc1 | -1.47 ± 0.027
15 | COc1cccc(CN2CCN(C(=O)c3ccc(-c4ccccc4)cc3)CC2)c1 | -7.33 ± 1.1
16 | c1ccc2c(c1)CCOC2CNCCCN1CCCCC1 (centres undefined) | -0.411 ± 1.1
17 | O=C(Cc1ccc(Br)cc1)c1ccc(O)cc1O | 32.9 ± 18
18 | CC(C)CC(=O)OC1C(N2CCOCC2)c2c(ccc(/C=C/C(=O)N3CCOCC3)c2O)OC1(C)C (centres undefined) | -1.24 ± 1.2
19 | COc1ccc(CC(=O)Nc2cccc(C(=O)Nc3ccccc3C(=O)O)c2)cc1OC | -2.42 ± 3.4
20 | CC[C@]1(O)C[C@@H]2CN(CCc3c([nH]c4ccccc34)[C@@](C(=O)OC)(c3cc4c(cc3OC)N(C)[C@H]3[C@@](O)(C(=O)OC)[C@H](OC(C)=O)[C@]5(CC)C=CCN6CC[C@]43[C@@H]65)C2)C1 | -54.7 ± 1.7
21 | COc1ccc(C2C3=C(OC(C)=O)c4ccccc4C3=Nc3c2c(=O)n(C)c(=O)n3C)cc1 (centres undefined) | 6.21 ± 0.2
22 | COCCn1c(/C=C/c2ccccc2)nc2ccccc21 | 38.4 ± 2.4
23 | O=C1[C@@H]2[C@H](Cc3ccc(O)cc3)N[C@]3(C(=O)Nc4ccccc43)[C@@H]2C(=O)N1c1ccc(F)cc1 | -2.13 ± 3.5
24 | CC(=O)OC1c2c(ccc3ccc(=O)oc23)OC(C)(C)C1OC(=O)CC(C)C (centres undefined) | -3.56 ± 6.5
25 | O=C(CCCN1C(=O)/C(=C\c2cccs2)SC1=S)Nc1ccccn1 | -2.54 ± 1.1
26 | Cc1cc(O)c(C(C)C)cc1C1(c2cc(C(C)C)c(O)cc2C)OC(=O)c2ccccc21 | -36.1 ± 2.9
27 | Cc1ccc2c(c1)c(=O)c1c3n2CCN(C(=O)CCl)C3CC1 (centres undefined) | -2.91 ± 2.5
28 | CCOc1cc(C=O)ccc1OCCSc1ccc(C)cc1 | 8.64 ± 2
29 | O=c1ccn([C@@H]2O[C@H](CO)[C@@H](O)[C@H]2O)c(=O)[nH]1 | -6.55 ± 1.5
